# TGFb SMAD3 inh: inhibitors of TGF-b signaling; HepG2 CAGA-GFP TGF-b/SMAD3 reporter, GFP fluorescence, 18 h; TGF-beta stimulated, 500 pg/mL final; Potency, µM (series often up to 46.1 µM), for inactives: at the top dose activity, negative = inhibition, actives largely listed as inhibitors; 1.2% of 410,000 active; further: potency means the concentration at half of the fitted maximal effect; on the % scale 0 is the no-effect control and ±100 the full control effect; nearly all actives have a fitted effect of over 65% in size
#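 HEPG2 CAGA-GFP cells (1000/well, DMEM with 1% FBS) were pre-incubated 2 h at 37 degrees C, given compound by pin tool, then stimulated with TGF-beta at 500 pg/mL final for 18 h before per-cell GFP fluorescence imaging.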
# ASM inhibitor: inhibitors of human secretory acid sphingomyelinase; P17405; placental ASM, HMU-PC fluorogenic substrate, 60 min; Potency, µM (titrated, usually from 57.5 µM), for the others: at the top dose activity change, negative = inhibition, usual class: inhibitors; 0.006% of 340,000 active; further: potency means the concentration at half of the fitted maximal effect
# Target sequence (P17405 47-631 limits assumed): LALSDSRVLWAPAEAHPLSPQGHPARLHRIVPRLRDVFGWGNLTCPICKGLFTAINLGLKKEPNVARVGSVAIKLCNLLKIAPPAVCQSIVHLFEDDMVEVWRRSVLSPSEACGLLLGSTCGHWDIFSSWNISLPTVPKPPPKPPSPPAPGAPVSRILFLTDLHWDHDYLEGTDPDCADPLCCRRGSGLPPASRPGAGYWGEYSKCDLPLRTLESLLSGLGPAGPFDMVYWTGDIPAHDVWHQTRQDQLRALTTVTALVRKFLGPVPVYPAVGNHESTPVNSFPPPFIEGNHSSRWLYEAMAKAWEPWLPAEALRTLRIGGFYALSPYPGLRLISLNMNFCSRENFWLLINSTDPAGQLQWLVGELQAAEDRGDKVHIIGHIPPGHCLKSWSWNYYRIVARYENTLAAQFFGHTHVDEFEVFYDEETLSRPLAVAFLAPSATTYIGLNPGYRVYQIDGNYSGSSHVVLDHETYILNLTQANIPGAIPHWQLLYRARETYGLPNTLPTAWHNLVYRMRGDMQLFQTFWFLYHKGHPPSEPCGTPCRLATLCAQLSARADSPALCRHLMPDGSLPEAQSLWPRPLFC
#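 Fluorescence read-out (Ex 386 nm, Em 447 nm) after stopping the reaction at pH 10. Enzyme: ASM from human placenta; substrate HMU-PC0, 9 uM final; 60 min, 37 °C. Compound preincubation 10 min, ambient temperature.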
# IL-1B inflam inh: inflammasome signaling inhibition, IL-1 beta readout | activity change, % at 57.5 µM | THP-1 LPS/ATP IL-1B secretion, AlphaLISA, 16 h; hits give low values | 4.7% of 360,000 active; in the data active means activity change below about -50%; inconclusive means mostly about -30% to -49%; further: on the % scale 0 is the no-effect control and ±100 the full control effect
#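 Secreted IL-1B measured by AlphaLISA bead assay after 16 h compound exposure of THP-1 cells; compounds (final up to 57.5 uM) added 1 h before LPS (250 ng/mL) and ATP (1.25 mM) stimulation; lower signal means less secretion.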
# DT40 TDP1 CPT: growth inhibition of DT40 Tdp1-/-;hTDP1 cells with camptothecin (screen for TDP1 inhibitors) | Potency, µM (highest dose often 46.2 µM), for inactives: top-dose activity change, negative = growth inhibition, actives largely listed as inhibitors | 12% of 420,000 active | chicken DT40 Tdp1-/-;hTDP1 cells + 20 nM CPT, ATP luminescence, 48 h; further: potency means the concentration at half of the fitted maximal effect; on the % scale 0 is the no-effect control and ±100 the full control effect; nearly all actives have a fitted effect of over 55% in size
#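 Chicken DT40 Tdp1-/- cells complemented with human TDP1, 400 cells/well, exposed to compounds plus 20 nM camptothecin for at least 48 h at 37 C; viability read as ATP content by CellTiter-Glo luminescence.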
# HepG2 viability: counter-screen for TGF-b inhibitors: cytotoxicity in HepG2 cells; HepG2 CAGA-GFP viability, ATP luminescence, 18 h; Potency, µM (top dose mostly 46.1 µM), inactives show at the highest dose activity change, negative = cytotoxicity, usual class: cytotoxic; 0.76% of 410,000 active; AID 588856; further: potency means the concentration at half of the fitted maximal effect
#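 HepG2 CAGA-GFP cells (1000/well, DMEM with 1% FBS) received compound, then TGF-beta at 500 pg/mL final, and were incubated 18 hours at 37 degrees C. Viability was read by CellTiter-Glo luminescence. Media-only wells were set as complete cell-killing and DMSO as no toxicity.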
# DT40 TDP1 no CPT: qHTS for Inhibitors of human tyrosyl-DNA phosphodiesterase 1 (TDP1): qHTS in cells in absence of CPT. DT40 Tdp1-/- hTDP1 cells, no CPT, ATP luminescence, 48 h. Potency, µM (highest dose often 46.2 µM), without a hit: top-dose activity change, negative = growth inhibition, actives largely listed as inhibitors. 15% of 420,000 active; further: potency means the concentration at half of the fitted maximal effect; on the % scale 0 is the no-effect control and ±100 the full control effect; nearly all actives have a fitted effect of over 55% in size
#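 Camptothecin absent (DMSO only). Human TDP1-complemented DT40 knockout cells, 400 cells/well, 37 °C for minimum 48 hr; ATP measured via CellTiter-Glo, 30 min dark incubation, luminescence.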
# The depositor's hits bear a star; ? = inconclusive; / = no result given; [ ] = another dose, or the depositor's remark. Most compounds without a hit are left out; they make up all but 19% or so of the library. Unless noted, the call rests on the fitted dose curve; in most records, active means well fitted curve in the direction sought with a large enough effect; inconclusive means small, poorly fitted or top-dose-only effect, or another doubt; inactive means no such curve, though single readings can be large; an effect the other way counts as inactive or inconclusive.
SMILES,TGFb SMAD3 inh,ASM inhibitor,IL-1B inflam inh,DT40 TDP1 CPT,HepG2 viability,DT40 TDP1 no CPT
Cn1cnc2c(F)c(Nc3ccc(Br)cc3Cl)c(C(=O)NOCCO)cc21,/,/,/,1%,/,3%
O=C(NC1CCCCC1)/C(=C/c1ccc(Cl)cc1)NC(=O)c1ccccc1,40%,/,/,?,32%,?
CC(C)C(NS(C)(=O)=O)c1nnc2n1CCN(Cc1ccnc3ccccc13)CC2 (stereo not given),/,/,/,?,/,-29%
COc1cccc(CN(C)C(=O)CCN=C2NS(=O)(=O)c3ccccc32)c1,0%,0%,46,-17%,4%,-12%
C/C(=N\O)c1ccc2c(c1)OCCO2,-4%,-5%,-24,-4%,-13%,3.7µM*
CSC1=C(C#N)C(c2sccc2C)CC(=O)N1 (stereo not given),-3%,2%,-76*,?,-7%,-25%
Cc1cccc(-c2noc(CN(C(=O)c3ccc(Br)o3)C(C)C)n2)c1,2%,-3%,-5,?,4%,-9%
COc1ccc(-c2[nH]ncc2/C=C(/C#N)C(=O)NC2CCCCCC2)cc1,0%,-4%,-88*,?,-101%,18µM*
COc1ccc(NC(=S)Nc2ccc3nsnc3c2)cc1,?,12%,-4,6.5µM*,-13%,18µM*
CC(=O)NCCn1c(C)cc2ccccc21,1%,10%,4,-23%,8%,?
CCOC(=O)CNC(=O)CSc1nc2c(C)cccc2cc1CC,-3%,-2%,-98*,?,0%,?
CCOC(=O)c1c(C)oc2nc(C)nc(NCCc3ccc(OCC)c(OCC)c3)c12,?,/,/,?,-27%,13µM*
COc1ccc(CNCc2cn(-c3cccc(F)c3)nc2-c2ccc(C)o2)cc1,13µM*,3%,-87*,?,-102%,16µM*
O=C(/C=C/c1ccc(S(=O)(=O)N2CCOCC2)cc1)NC(=S)Nc1ccc(N2CCOCC2)cc1,-5%,-1%,-76*,4%,-18%,?
CCN(CCCNC(=O)Cn1ncc2c([nH]c3ccc(C)cc32)c1=O)c1cccc(C)c1,2%,-1%,-16,-5%,-6%,0%
CC1=CC(=O)C(C(C)C)=CC1=NC(=O)c1ccc(C)cc1,-10%,-2%,15,2.3µM*,-5%,2.1µM*
CCOC(=O)c1ccc(N2CCN(c3cc(Cl)ccc3C)CC2)c(NC(=O)Nc2ccc(OCC)cc2)c1,0%,/,/,?,4%,13µM*
CC(=O)c1ccccc1-c1ccc2c(c1)CC(CNC(=O)c1cc(C)on1)O2 (stereo not given),/,/,/,-7%[9.04 µM],/,?
CCOc1ccc(-c2nc(CN3CCCC(C(=O)N4CCOCC4)C3)c(C)o2)cc1 (stereo not given),11%,2%,42,-21%,6%,-3%
O=C(NCc1ccncc1)c1nc(-c2ccc(C(F)(F)F)cc2)no1,-24%,-1%,?,15µM*,-2%,8.2µM*
CC(C)n1ncc2c(C(=O)Nc3ccc(S(C)(=O)=O)cc3)cc(C3CC3)nc21,21%,-21%,-26,?,-6%,?
Cc1cc(NCc2cccnc2)nc(N)n1,-1%,5%,-8,-2%,3%,21%
COC(=O)c1ccc(NC(=O)C(C)Sc2nc(=O)cc(N)n2CCc2ccccc2)cc1 (stereo not given),-2%,/,/,/,-20%,/
CCOc1cccc(/C=N/N=C/c2cccc(OCC)c2O)c1O,0%,58%,3,-11%,6%,-1%
O=C(COC(=O)Cc1ccccc1F)Nc1cccc(F)c1,-3%,-4%,2,12%,22%,-12%
CCOCCN1CCN(c2c(CC)c(C)nc3cc(-c4cc(OC)cc(OC)c4)nn23)CC1,4%,-3%,?,21µM*,-11%,15µM*
